Data on 43 molecules can be found in PubChem BioAssay AID591 (National Center for Advancing Translational Sciences (NCATS), 2007).

About 60 (0.1%) of roughly 59,000 compounds were called active. This is one part of a sample in which actives are shown more often than they occur. How the calls were made is not given here.

The assay in a line: qHTS Assay for Spectroscopic Profiling in A488 Spectral Region. The note with it: compound autofluorescence; max dye equivalency: Compound Type: qHTS ECL - SigmaAldrich, hits give high values unless noted; outcome: dye equivalency, Compound Type: qHTS ECL - MLSMR unless noted. The source says: NIH Molecular Libraries Screening Centers Network [MLSCN]
NIH Chemical Genomics Center [NCGC]
Occasionally, the artifactual effect may originate from the compounds own spectral or other biophysical properties which generally tend to track its assay concentration. Pre-screening/profiling the library with respect to the compounds spectral properties should help one exclude false positives early on. While the most informative fluorescent profiling data set is obtained by performing a full excitation and emission scan of each well by using a monochromator-based plate reader, such an approach is practical only on a very limited scale as scanning each well requires long time. An alternative approach, applied here, is to perform plate reader scans using selected excitation and emission wavelength pairs to generate a multidimensional relational database that correlates compound concentration and the respective relative fluorescence intensity at a given wavelength set. A standard curve of Alexa 488 (A488) present on each plate as six-point concentration series, was used to compute a normalized fluorescence response, termed dye-equivalent concentration, for each compound at each concentration.
NCGC Assay Protocol Summary:
100 mM Tris buffer, pH 8.0
The wells in columns 1 through 4 of a Kalypsys polypropylene 1536-well compound plate were filled with standard solutions of fluorophore corresponding to the spectral region of interest. Solutions of A488 were placed in the following wells: Y1, Z1: 3 mM, Y2, Z2: 300 uM, Y3, Z3: 30 uM, Y4, Z4: zero (DMSO), AA1, AB1: 3 uM, AA2, AB2: 900 nM, AA3, AB3: 300 nM, AA4, AB4: zero (DMSO).
Six uL of buffer were dispensed to 1536-well Greiner black plates. Compounds and dye standards (23 nL) were transferred via Kalypsys PinTool. The plates were incubated for 15 min at room temperature, and then read on ViewLux (Perkin-Elmer) High-throughput CCD imager using 480 nm and 540 nm excitation and emission filter set.
Keywords: NIH Roadmap, MLSCN, MLI, MLSMR, qHTS, NCGC, A488, A-488, Fluorescent Profiling.
(In general: Quantitative high-throughput screening tests each substance at several concentrations.)
On to `Cc1ccc(-c2nnc(SC(C)C#N)n2N)cc1` (stereo not drawn), for which the result was inactive.
For the molecule `O=C(O)C1CCCN1S(=O)(=O)c1ccc2c(c1)CCC2` (stereo not drawn), the outcome was inactive.
Then `COC(=O)Cc1nc2ccccc2[nH]1`, with “inactive [dye equivalency, Compound Type: qHTS ECL - DPISMR]”; and `CC1(C)CC(=O)C2=C(C1)NCN(CCCN1CCOCC1)C2`, with “inactive [dye equivalency, Compound Type: qHTS ECL - DPISMR]”; and `CCOc1ccccc1NC(=O)Nc1cc(OC)ccc1OC`, with “inactive [dye equivalency, Compound Type: qHTS ECL - DPISMR]”.
As for `C=CCN(CC=C)C(=O)CN1C(=O)c2ccccc2C1=O`, the outcome was inactive.
`CCc1nnc(NC(=O)c2c(O)c3c([nH]c2=O)CCCC3)s1`: the result was inactive.
For `CCOC(=O)c1c(N)c(C#N)nn1-c1ccccc1C(=O)OC`, the outcome was “inactive [dye equivalency, Compound Type: qHTS ECL - DPISMR]”.
As for `COc1ccc(OCC(=O)OCC(=O)Nc2ccc(S(=O)(=O)N3CCCCC3)cc2)cc1`, the entry is “inactive”.
On to `O=C(NC1CCCCC1)N1CCc2[nH]c3ccccc3c2C1`, for which the outcome was “inactive [dye equivalency, Compound Type: qHTS ECL - DPISMR]”.
Turning to `O=C(Oc1ccc2c(c1)CN(Cc1ccccc1)CO2)c1ccccc1`, the outcome is “inactive [dye equivalency, Compound Type: qHTS ECL - NCI]”.
Consider `Cc1cc(C)c2c(c1)c(C)cc1nnc(SCC(=O)NCc3ccco3)n12`, for which the result was inactive.
Regarding `CCOC(=O)c1cc2n(c1C)-c1ccccc1C2=O`, the outcome was inactive.
Regarding `COc1ccc(OCc2cccc(C(=O)N3CCCC3)c2)cc1`, the result was inactive.
Consider `COc1ccccc1CNc1ncncc1-c1cccnc1`, for which the outcome is “inactive [dye equivalency, Compound Type: qHTS ECL - Pharmacopeia]”.
In the case of `COc1ccc(OCC(=O)OCCN(C)C)cc1`, the outcome was inactive.
For `CN(C)C(=O)c1ccc(-c2cncnc2Nc2ccccc2)cc1`, the outcome was “inactive [dye equivalency, Compound Type: qHTS ECL - Pharmacopeia]”.
As to `CCOC(=O)Nc1ccccc1N1C(=O)c2ccccc2C1=O`, the outcome was inactive.
For the molecule `C=CCOc1ccc(C2/C(=C(\O)c3c(C)[nH]c(C(=O)OC)c3C)C(=O)C(=O)N2CCN(C)C)cc1` (stereo not drawn), the outcome is “inactive [dye equivalency, Compound Type: qHTS ECL - DPISMR]”.
As for `COCCNc1ncnc2ccc(-c3cccnc3)cc12`, the outcome is “inactive [dye equivalency, Compound Type: qHTS ECL - Pharmacopeia]”.
Turning to `CCCN1C(=O)C(NS(=O)(=O)c2ccc(N)cc2)(C(F)(F)F)C(C(=O)OC)=C1C` (stereo not drawn), the outcome was “inactive [dye equivalency, Compound Type: qHTS ECL - DPISMR]”.
For `Cc1ccc(C(=O)NC2CC(C)(C)NC(C)(C)C2)c(C)c1`, the result was inactive.
Turning to `O=c1cnc2cnc(Nc3ccccc3)nc2n1Cc1ccc(F)cc1`, the outcome was “inactive [dye equivalency, Compound Type: qHTS ECL - Pharmacopeia]”.
As for `N#Cc1cccc(-c2nc3cnc(N4CCNCC4)nc3n(C3CC3)c2=O)c1`, the outcome is “inactive [dye equivalency, Compound Type: qHTS ECL - Pharmacopeia]”.
As for `CCC(=O)Nc1ccc(C(=O)Nc2ccc3c(c2)C(=O)N(CC2CCCO2)C3=O)cc1` (stereo not drawn), the entry is “inactive [dye equivalency, Compound Type: qHTS ECL - DPISMR]”; as for `CCCOP(=O)(c1ccc(N(C)C)cc1)C(O)c1cc(OC)c(OC)c(OC)c1` (stereo not drawn), “inactive [dye equivalency, Compound Type: qHTS ECL - DPISMR]”; as for `COc1ccccc1-c1nc(NCc2cccs2)c2ccccc2n1`, “inactive [dye equivalency, Compound Type: qHTS ECL - Pharmacopeia]”.
Then `CC(=O)N1CCC(C(=O)Nc2nc(-c3ccccc3)ns2)CC1`, with “inactive [dye equivalency, Compound Type: qHTS ECL - DPISMR]”.
Regarding `N#Cc1cccc(-c2ccc3ncnc(NCc4cccs4)c3c2)c1`, the outcome is “inactive [dye equivalency, Compound Type: qHTS ECL - Pharmacopeia]”.
Then `COc1ncc2nc(-c3ccc(Cl)cc3)c(=O)n(-c3ccccc3)c2n1`, with “inactive [dye equivalency, Compound Type: qHTS ECL - Pharmacopeia]”; and `COc1ccc2c3c(c(=O)oc2c1OCC(=O)C(C)(C)C)CCCC3`, with “inactive [dye equivalency, Compound Type: qHTS ECL - DPISMR]”.
Then `CCOc1ccccc1-n1c(SCC(=O)N2CCCC2)nnc1-c1ccoc1C`, with “inactive”.
Turning to `CCOC(=O)N1CCC(NC(=O)CN2C(=O)COc3ccc(C(C)(C)C)cc32)CC1`, the outcome was “inactive [dye equivalency, Compound Type: qHTS ECL - DPISMR]”.
Take `CC1(C)CC(=O)C=C(NCc2ccncc2)C1`: the result was inactive.
On to `Oc1ccc2ccccc2c1C=NCc1c(O)ccc2ccccc12`, for which the outcome was “inactive [dye equivalency, Compound Type: qHTS ECL - NCI]”.
On to `COc1cccc(NS(=O)(=O)c2ccc3[nH]cc(C(=O)NCCCOC(C)C)c(=O)c3c2)c1`, for which the result was inactive.
Consider `O=c1c2c(nc3n1CCCCC3)sc1c(O)cccc12`, for which the outcome was inactive.
Then `O=C(CN1CCN(c2ccc(F)cc2)CC1)Nc1cccc(C(F)(F)F)c1`, with “inactive [dye equivalency, Compound Type: qHTS ECL - DPISMR]”; and `CCc1c(C)nc(N)n2c(SCC(=O)N3CCN(c4ccccc4)CC3)nnc12`, with “inactive”.
In the case of `O=C(Nc1cccc(F)c1)N1CCC2(CC1)CCN(S(=O)(=O)c1ccccc1)CC2`, the outcome is “inactive [dye equivalency, Compound Type: qHTS ECL - Pharmacopeia]”.
For the molecule `COc1ccc(-c2nnc(SCC(=O)c3ccco3)n2-c2ccccc2)cc1`, the outcome was inactive.
As for `CCn1c(SCC(=O)NCC2CCCO2)nc2cc(S(=O)(=O)N3CCCCC3)ccc21` (stereo not drawn), the result was inactive.
For `O=c1c(-c2cccs2)nc2cnc(Oc3ccccc3)nc2n1-c1ccccc1`, the outcome was “inactive [dye equivalency, Compound Type: qHTS ECL - Pharmacopeia]”.
